In ChEMBL document CHEMBL3988442, “University of Dundee, Small-Polar-MMV Screening Library” (2021):
For some assays here: Measured potencies and affinities stand elsewhere.

What was measured:
Design in all cases: scale not given: direction of the effect not stated beside the values
[1] = biological target: Protein translocase subunit SecA (Escherichia coli (strain K12)) (UniProt P10408); assay: Assay to Identify E. coli SecA ATPase Inhibitors; assay type: functional; conditions: 30 µM
[2] = biological target: T1, Ubiquitin-activating enzyme e1, putative (Leishmania donovani (strain BPK282A1)) (UniProt E9BSI1); assay: Leishmania donovani Ubiquitin Activating Enzyme (LdE1); assay type: functional; conditions: 30 µM
T1 sequence (whole entry): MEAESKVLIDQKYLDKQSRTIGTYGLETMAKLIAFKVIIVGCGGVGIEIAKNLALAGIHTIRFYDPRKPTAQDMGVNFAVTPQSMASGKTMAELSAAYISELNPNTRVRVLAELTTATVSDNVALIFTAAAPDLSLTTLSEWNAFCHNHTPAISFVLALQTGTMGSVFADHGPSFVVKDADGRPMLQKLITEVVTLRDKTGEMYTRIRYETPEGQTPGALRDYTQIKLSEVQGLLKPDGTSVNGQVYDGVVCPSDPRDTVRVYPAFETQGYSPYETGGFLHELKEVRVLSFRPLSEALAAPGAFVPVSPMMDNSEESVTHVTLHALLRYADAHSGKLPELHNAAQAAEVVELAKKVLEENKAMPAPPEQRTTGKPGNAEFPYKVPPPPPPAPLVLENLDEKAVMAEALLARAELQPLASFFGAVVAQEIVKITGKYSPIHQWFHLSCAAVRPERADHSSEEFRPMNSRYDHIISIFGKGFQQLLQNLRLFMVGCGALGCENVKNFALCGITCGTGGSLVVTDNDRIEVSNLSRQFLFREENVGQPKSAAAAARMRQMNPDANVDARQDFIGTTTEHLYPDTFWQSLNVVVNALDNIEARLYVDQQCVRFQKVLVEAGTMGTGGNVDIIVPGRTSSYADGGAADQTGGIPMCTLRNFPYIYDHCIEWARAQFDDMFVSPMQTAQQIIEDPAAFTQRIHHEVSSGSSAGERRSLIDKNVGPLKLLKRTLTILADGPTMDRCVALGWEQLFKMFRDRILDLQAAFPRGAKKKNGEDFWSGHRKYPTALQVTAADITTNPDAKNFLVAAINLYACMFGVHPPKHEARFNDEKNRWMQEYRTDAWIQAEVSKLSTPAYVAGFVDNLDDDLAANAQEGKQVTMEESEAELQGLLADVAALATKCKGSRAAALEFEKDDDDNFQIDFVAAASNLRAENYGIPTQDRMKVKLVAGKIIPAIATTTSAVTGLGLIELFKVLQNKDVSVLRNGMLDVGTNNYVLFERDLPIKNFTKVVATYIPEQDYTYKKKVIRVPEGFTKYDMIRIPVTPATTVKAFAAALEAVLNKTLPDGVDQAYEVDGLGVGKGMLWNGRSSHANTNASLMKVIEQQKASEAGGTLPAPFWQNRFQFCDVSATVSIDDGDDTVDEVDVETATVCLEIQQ

[3] = biological target: AMP-activated protein kinase, AMPK (Homo sapiens) (UniProt P54646+O43741+P54619+Q9UGJ0+Q9Y478+Q13131+Q9UGI9); assay: AMP-dependent Kinase enzyme assay. An in vitro enzyme assay that detects ADP turnover that is directly proportional to AMPK activity. This uses naive AMPK that is activated during the assay with MK-8722; assay type: functional; conditions: 30 µM
[4] = biological target: Sialic acid-binding Ig-like lectin 9 (Homo sapiens) (UniProt Q9Y336); assay: Hs-Siglec9 ALPHAscreen SOP 20170721; conditions: 10 µM
Sialic acid-binding Ig-like lectin 9 (Homo sapiens), sequence (Q9Y336 whole entry): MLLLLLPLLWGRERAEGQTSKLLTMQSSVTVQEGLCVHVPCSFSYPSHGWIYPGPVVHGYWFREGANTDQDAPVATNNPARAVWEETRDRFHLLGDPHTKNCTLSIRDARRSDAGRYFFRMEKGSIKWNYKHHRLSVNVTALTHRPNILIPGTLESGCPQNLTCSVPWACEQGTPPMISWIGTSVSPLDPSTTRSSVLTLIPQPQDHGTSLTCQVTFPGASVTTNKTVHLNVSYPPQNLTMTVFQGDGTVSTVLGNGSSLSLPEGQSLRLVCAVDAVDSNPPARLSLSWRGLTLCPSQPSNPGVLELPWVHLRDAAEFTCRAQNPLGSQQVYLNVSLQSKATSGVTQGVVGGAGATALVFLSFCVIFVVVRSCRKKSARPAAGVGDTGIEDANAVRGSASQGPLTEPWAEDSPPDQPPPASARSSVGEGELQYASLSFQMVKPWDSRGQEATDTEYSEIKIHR

[5] = system: Trypanosoma cruzi; assay: Trypanosoma cruzi phosphomannomutase and mannose-1-phosphate guanylyltransferase assay; assay type: functional; conditions: 10 µM
[6] = biological target: T2, Arginase-2, mitochondrial (Homo sapiens) (UniProt P78540); assay: in vitro enzyme assay to detect the production of urea directly proportional to the activity of Arginase II; assay type: functional; conditions: 33.3 µM; note: in the data most compounds retested in dose-response had high values
T2 sequence (whole entry): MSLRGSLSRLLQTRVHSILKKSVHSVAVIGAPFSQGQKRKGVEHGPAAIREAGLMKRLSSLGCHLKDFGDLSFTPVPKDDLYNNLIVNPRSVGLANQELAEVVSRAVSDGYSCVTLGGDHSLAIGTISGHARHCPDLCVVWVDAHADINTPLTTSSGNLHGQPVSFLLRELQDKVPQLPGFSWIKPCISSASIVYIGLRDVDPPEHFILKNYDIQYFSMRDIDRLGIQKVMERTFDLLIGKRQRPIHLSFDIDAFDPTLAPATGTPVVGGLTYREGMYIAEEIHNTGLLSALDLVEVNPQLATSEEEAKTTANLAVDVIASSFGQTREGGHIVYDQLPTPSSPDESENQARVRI

[7] = biological target: T3, Proteasome subunit beta (Trypanosoma cruzi) (UniProt O96673); assay: Trypanosoma cruzi proteasome chymotrypsin-like activity (TcProtChymo) assay.; note: in the data most compounds retested in dose-response had high values; assay type: functional; conditions: 9.37 µM
T3 sequence (whole entry): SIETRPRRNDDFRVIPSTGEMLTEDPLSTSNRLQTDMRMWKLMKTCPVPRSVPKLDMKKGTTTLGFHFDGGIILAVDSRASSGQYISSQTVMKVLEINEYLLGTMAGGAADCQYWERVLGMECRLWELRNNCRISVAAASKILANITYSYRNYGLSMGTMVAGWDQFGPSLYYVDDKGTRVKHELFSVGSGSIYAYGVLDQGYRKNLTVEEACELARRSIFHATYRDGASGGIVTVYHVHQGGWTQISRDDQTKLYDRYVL

[8] = species: Homo sapiens; assay: To identify inhibition of the IFN signalling (Jak-Stat) pathway via expression of an eGFP reporter gene under the control of an IFN-stimulated response element (ISRE) containing MxA promoter.; assay type: functional; conditions: 30 µM
[9] = biological target: T4, Tyrosyl-tRNA synthetase, putative (Trypanosoma cruzi (strain CL Brener)) (UniProt Q4DSP6); assay: Trypanosoma cruzi tyrosyl tRNA synthetase (TcYRS) _High Tyrosine SOP; assay type: functional; conditions: 30 µM; note: in the data most compounds retested in dose-response had high values
T4 sequence (whole entry): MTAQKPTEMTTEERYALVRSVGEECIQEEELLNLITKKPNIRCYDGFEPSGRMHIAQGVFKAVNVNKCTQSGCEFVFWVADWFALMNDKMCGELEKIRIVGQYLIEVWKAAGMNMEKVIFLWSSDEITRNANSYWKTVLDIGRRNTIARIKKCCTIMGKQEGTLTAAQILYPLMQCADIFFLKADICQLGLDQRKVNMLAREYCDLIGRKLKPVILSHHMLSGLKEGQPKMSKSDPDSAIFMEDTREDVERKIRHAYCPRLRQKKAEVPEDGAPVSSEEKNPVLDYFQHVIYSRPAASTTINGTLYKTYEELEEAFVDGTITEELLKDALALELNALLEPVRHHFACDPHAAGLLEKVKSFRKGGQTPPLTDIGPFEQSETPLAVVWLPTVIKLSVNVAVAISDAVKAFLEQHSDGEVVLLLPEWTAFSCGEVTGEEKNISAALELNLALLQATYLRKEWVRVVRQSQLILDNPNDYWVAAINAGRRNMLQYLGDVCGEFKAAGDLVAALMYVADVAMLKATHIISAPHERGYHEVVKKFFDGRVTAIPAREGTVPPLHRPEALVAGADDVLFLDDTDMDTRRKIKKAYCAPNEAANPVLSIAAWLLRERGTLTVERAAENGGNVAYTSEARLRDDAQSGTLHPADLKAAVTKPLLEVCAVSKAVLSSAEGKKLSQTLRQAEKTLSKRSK

[10] = biological target: T4, Tyrosyl-tRNA synthetase, putative (Trypanosoma cruzi (strain CL Brener)); assay: Trypanosoma cruzi tyrosyl tRNA synthetase (TcYRS) SOP; assay type: functional; conditions: 30 µM
[11] = biological target: Chromo domain-containing protein 1 (Saccharomyces cerevisiae (strain ATCC 204508 / S288c) (Baker's yeast)) (UniProt P32657); assay: ScCHD-1 Enzyme Inhibition Assay; assay type: functional; conditions: 30 µM; note: in the data most compounds retested in dose-response had high values
Chromo domain-containing protein 1 (Saccharomyces cerevisiae (strain ATCC 204508 / S288c) (Baker's yeast)), sequence (P32657 whole entry, the tested form may be a part): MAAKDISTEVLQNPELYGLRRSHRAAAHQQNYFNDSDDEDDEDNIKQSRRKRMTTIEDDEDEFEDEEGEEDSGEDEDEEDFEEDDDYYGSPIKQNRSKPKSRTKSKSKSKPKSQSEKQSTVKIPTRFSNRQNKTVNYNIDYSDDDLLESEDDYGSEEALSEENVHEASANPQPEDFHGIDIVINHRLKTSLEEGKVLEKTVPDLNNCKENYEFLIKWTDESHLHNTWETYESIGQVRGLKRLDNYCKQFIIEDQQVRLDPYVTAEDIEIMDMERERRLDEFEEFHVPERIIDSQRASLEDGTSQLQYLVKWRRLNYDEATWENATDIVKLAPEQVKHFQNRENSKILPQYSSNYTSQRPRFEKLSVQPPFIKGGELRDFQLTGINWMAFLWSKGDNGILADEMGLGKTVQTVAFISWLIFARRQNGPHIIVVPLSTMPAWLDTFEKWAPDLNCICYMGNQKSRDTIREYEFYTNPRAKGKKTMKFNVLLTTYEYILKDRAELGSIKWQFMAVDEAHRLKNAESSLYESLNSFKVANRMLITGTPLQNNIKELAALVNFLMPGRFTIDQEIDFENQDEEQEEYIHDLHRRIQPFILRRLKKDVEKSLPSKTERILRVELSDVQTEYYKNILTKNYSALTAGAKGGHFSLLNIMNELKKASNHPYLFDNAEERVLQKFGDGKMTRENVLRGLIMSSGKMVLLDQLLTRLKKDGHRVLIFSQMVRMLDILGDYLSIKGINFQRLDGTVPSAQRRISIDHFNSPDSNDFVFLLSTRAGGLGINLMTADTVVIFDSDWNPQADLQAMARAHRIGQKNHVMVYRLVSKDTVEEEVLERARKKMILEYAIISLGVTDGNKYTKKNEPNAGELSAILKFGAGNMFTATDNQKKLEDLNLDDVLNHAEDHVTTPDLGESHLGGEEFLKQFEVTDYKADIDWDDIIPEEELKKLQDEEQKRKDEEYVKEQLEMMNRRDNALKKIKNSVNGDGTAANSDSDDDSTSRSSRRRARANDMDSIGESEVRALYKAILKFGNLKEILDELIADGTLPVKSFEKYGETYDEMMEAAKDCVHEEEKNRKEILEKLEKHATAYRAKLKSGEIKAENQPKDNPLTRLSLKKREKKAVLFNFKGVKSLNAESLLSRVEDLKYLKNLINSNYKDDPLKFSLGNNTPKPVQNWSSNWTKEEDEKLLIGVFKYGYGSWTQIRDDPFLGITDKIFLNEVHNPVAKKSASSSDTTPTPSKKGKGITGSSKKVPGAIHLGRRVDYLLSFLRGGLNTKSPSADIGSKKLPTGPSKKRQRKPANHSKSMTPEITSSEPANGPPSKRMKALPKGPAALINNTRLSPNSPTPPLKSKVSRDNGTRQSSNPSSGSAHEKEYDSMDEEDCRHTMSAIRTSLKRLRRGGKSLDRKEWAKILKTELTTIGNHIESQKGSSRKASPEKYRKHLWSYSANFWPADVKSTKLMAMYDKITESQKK

Protein translocase subunit SecA (Escherichia coli (strain K12)), sequence (P10408 whole entry): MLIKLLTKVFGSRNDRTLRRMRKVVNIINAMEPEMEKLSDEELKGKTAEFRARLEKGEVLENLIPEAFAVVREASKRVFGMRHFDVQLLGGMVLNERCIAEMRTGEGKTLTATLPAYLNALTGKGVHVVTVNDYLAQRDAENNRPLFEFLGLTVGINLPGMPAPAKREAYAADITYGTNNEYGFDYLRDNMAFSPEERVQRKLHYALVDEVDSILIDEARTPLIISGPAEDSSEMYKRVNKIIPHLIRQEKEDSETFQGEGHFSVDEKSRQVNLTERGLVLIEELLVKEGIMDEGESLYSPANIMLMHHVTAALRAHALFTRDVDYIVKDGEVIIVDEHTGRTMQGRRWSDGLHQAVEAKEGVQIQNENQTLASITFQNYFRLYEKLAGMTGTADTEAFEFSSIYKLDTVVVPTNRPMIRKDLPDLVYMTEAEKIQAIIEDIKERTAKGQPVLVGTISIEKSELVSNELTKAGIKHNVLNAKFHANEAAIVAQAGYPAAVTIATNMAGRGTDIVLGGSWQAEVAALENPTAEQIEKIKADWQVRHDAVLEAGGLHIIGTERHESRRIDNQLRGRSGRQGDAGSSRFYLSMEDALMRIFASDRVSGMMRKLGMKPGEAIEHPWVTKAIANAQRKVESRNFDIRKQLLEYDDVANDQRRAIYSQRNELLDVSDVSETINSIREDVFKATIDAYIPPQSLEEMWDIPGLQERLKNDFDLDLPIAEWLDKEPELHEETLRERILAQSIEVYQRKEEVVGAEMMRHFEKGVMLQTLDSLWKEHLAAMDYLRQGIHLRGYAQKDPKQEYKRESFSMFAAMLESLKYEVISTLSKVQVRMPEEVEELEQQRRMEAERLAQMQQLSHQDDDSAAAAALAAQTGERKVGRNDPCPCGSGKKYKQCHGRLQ

Compound | Percent Effect [1] | Percent Effect [2] | Percent Effect [3] | Percent Effect [4] | Percent Effect [5] | Percent Effect [6] | Percent Effect [7] | Percent Effect [8] | Percent Effect [9] | Percent Effect [10] | Percent Effect [11]
Cc1cccc2c1cnn2CCCNC(=O)CCCC(=O)O | -1.56% | 5.2% | 4.98% | 7.89% | 4.42% | -112% | 0% | 2.46% | 4.3% | 16.1% | -2.54%
COc1cccc(N2CCN(CC(O)c3ccc(C)cc3)CC2)c1 (configuration not stated) | -1.61% | 21.1% | -2.12% | -9.96% | 0.292% | 0% | 17% | 3.85% | 5.32% | 20.8% | 21%
Cc1nc(COc2cccc(C#N)c2)no1 | -1.52% | 21.1% | -5.19% | 8.22% | 5.13% | -0.36% | 8.21% | -0.09% | 10.3% | 25.9% | -8.11%
O=C(Nc1nc2c(s1)CN(S(=O)(=O)C1CC1)CC2)c1c(F)cccc1F | -3.34% | 0% | 17.1% | -7.6% | -4.11% | 2.27% | 9.41% | 30.1% | 3.23% | 7.5% | -4.6%
Cc1ccc2oc(CNC(C)c3nnc4n3CCCC4)cc2c1 (configuration not stated) | -2.09% | -10.8% | -8.92% | -1.29% | 0.781% | -2.5% | 10.6% | 17.8% | 11.9% | 15.8% | 1.91%
Cc1nn(C)c(Cl)c1C1CCCN1CCc1ccccn1 (configuration not stated) | 3.64% | -3.8% | 12.3% | 1.51% | -1.74% | 7.53% | 5.83% | 4.77% | -1.04% | 2.53% | -11.7%
CNC(=O)c1cc2c(nc1N(C)C)CCN(S(=O)(=O)C1CC1)CC2 | -2.36% | 10.4% | -2.46% | -6.22% | -10.8% | 9.68% | 8.7% | 0.586% | -3.17% | -3.85% | -7.64%
Cn1ccc(C(=O)N2CCC[C@]3(C[C@@H](OCc4ccccn4)CO3)C2)n1 | -3.65% | 13.5% | 2.83% | -1.64% | -2.64% | 8.6% | 15.1% | 2.73% | 8.65% | 17.9% | -1.5%
CN1CCN(Cc2cscn2)CC(C(=O)N(C)C)C1 (configuration not stated) | -6.29% | 18.7% | -6.4% | -0.543% | 5.91% | -3.03% | 3.44% | 5.65% | 8.51% | 14.1% | -4.45%
COCC1CC2(CCN(C(=O)c3ccc(OC)c(Cl)c3)CC2)CO1 (configuration not stated) | 4.75% | 15.6% | -2.46% | -7.51% | -5.82% | 9.68% | 13.8% | 15.9% | -1.06% | 3.85% | -9.46%
CC(C)NC(=O)c1sccc1N(C)S(=O)(=O)c1ccc(Cl)cc1 | 2.02% | 7.89% | 10.6% | -13% | -7.5% | 11.8% | 13.1% | 22.6% | -2.13% | 0% | -5.6%
CCC(CC)c1cc(C(=O)N2CCCC(n3cncn3)C2)on1 (configuration not stated) | -2.21% | -1.39% | -4.63% | 9.13% | 3.6% | 22.5% | 11.9% | -8.85% | 1.05% | 5.13% | 0.586%
CC(C)c1nc2n(n1)CC(NCc1nc(-c3cccnc3)no1)CC2 (configuration not stated) | -3.79% | 2.6% | -1.93% | -12.6% | 5.78% | -2.74% | 11.1% | -3.81% | 3.81% | 11.8% | -23.3%
CCN(CC)C(=O)CCc1c(C)nc2cc(O)nn2c1C | -1.3% | 0% | -288% | 0.0855% | -3.99% | -1.18% | 24.1% | 3.53% | 4.25% | 7.79% | -6.56%
CN(C)[C@@H]1CCN(C(=O)c2ccsc2)[C@H]1Cc1cnn(C)c1 | -3.13% | 0% | 12.6% | 1.61% | -3.15% | -1.63% | 12.2% | 4.21% | 3.19% | -1.28% | 2.12%
COc1cc(C(=O)NC(CC(=O)O)c2cccs2)cc(Cl)c1OC (configuration not stated) | -3% | 8.86% | 6.71% | -5.2% | -3.79% | 1.07% | 20.9% | -0.746% | 2.08% | 5.06% | -25.4%
Cc1cc(NC(=O)CN(C)C2CCCN(c3cccnn3)C2)n(C)n1 (configuration not stated) | -4.44% | 7.89% | -28.4% | 2.85% | 12.2% | -1.8% | 10.6% | -5.3% | 4.43% | 13.6% | 6.51%
CC(C)C(Sc1nnnn1-c1ccccc1)C(=O)NCc1cccnc1 (configuration not stated) | -3.59% | 7.79% | 1.33% | -5.13% | -8.05% | -1.42% | 13% | 17% | 4.85% | 9.76% | -8.86%
NC(=O)Cc1ccc(NC(=O)C2CCOCC2)cc1 | -3.03% | 10.8% | -5.71% | -1.1% | -7.52% | 2.03% | 11.5% | 19.3% | 5.94% | 15.8% | -1.7%
O=C(NCCc1nnc2n1CCC2)NC1(c2cccc(F)c2)CC1 | -3.06% | 15.8% | 4.44% | -2.57% | -3.6% | -3.55% | 14.1% | 11% | 0% | 10.4% | -3.66%
CC(CNC(=O)Nc1ccc(N(C)C)nc1)Cn1cccn1 (configuration not stated) | -4.28% | 4.17% | -13.8% | -3.22% | -3.21% | 3.09% | 13.7% | -15.8% | -3.16% | 2.56% | -3.32%
O=C(CCC1CCCC1)NCCn1nc(C2CCNC2)c2nccnc21 (configuration not stated) | -2.79% | 12.2% | -13.6% | -8.06% | -6.52% | -5.34% | 17.6% | 23.6% | -3.23% | -3.9% | -19.5%
